Screening results: PubChem BioAssay, The Scripps Research Institute Molecular Screening Center
Only some compounds are listed: those with a hit (about 1.3% of all), similar ones and a draw of the others.
PREPL inhibitor = inhibits the human prolyl oligopeptidase-like enzyme | Q4J6C6 | recombinant PREPL, fluorescence polarization activity-based probe | inhibition, % at 5.96 µM | 0.68% of 320,000 active | AID 2751; in the data active = inhibition above about 43%
LYPLA1 inh = counter-screen for PME1 inhibitors: inhibitors of human LYPLA1; O75608; recombinant LYPLA1, FP-Rh probe fluorescence polarization; inhibition, % at 5.9 µM; 0.16% of 320,000 active; AID 2174;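 active = inhibition above the mean of all tested compounds plus 3 SD, set per campaign, cut at about 14% in these data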;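 also: inhibitors block serine hydrolase probe labeling of LYPLA1 so polarization falls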
Fam108B counter = counter-screen for RBBP9 inhibitors: inhibitors of mouse Fam108B; recombinant Fam108B, FP-Rh probe fluorescence polarization; inhibition, % at 9.51 µM; 0.33% of 300,000 active; AID 1947;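 active = inhibition above the screen mean inhibition plus 3 SD, computed separately per campaign, cut at about 18% in these data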;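 also: inhibitors lower polarization as less probe binds the enzyme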
LYPLA2 inh = blocks human lysophospholipase 2, a PME1 counter-screen | O95372 | recombinant LYPLA2, FP-Rh probe fluorescence polarization | inhibition, % at 5.9 µM | 0.38% of 320,000 active | AID 2177;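 active = inhibition above the screen-wide mean plus 3 SD, limit set per campaign, cut at about 26% in these data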
PME-1 inh = blocks human protein phosphatase methylesterase 1; Q9Y570; recombinant PME-1, FP-Rh probe fluorescence polarization; 0.53% of 320,000 active; AID 2130; inhibition, % at 5.9 µM;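 active = inhibition above the campaign mean of all compounds plus 3 SD, cut at about 26% in these data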;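 also: competitive labeling of PME-1 active site by serine hydrolase directed probe; inhibitors block probe labeling so polarization falls and inhibition rises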
Target sequence (Q9Y570 whole entry, looked up): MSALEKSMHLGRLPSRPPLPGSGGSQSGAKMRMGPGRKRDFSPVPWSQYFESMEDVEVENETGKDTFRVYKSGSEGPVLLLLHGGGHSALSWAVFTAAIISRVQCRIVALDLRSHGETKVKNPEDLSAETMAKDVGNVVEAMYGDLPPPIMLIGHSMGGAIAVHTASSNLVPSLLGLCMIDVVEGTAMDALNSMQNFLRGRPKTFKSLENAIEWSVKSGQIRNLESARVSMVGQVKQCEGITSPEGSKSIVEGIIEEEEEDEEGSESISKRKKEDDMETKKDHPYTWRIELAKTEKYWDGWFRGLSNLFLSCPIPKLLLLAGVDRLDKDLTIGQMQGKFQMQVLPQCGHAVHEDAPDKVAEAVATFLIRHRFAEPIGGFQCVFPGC
Fam108b confirm = confirmation of mouse Fam108b serine hydrolase inhibitors | 44% of 930 active | AID 1978 | shares compounds with Fam108B counter | inhibition, % at 9.51 µM | recombinant Fam108b, FP-Rh probe fluorescence polarization;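 active = inhibition above a limit from the primary screen, the mean over all compounds plus 3 SD, cut at about 19% in these data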;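 also: inhibitors free the probe so polarization falls as inhibition rises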
Fam108b inh = inhibits mouse Fam108b in gel-based ABPP; shares compounds with Fam108B counter; recombinant Fam108b, fluorophosphonate probe; inhibition, % at 20 µM; 44% of 260 active; in the data active = inhibition above about 40%
Each line names hits and unclear results; the compound was inactive in the other large screens (follow-up assays come after a bar, where shown); ! = repeats disagree.

COC(=O)c1sc(NC(=S)NNC(=O)c2c(Br)c(C)nn2C)c(C(=O)OC)c1C	Fam108B counter 26.3 | Fam108b confirm 24.4
COc1cc2c(cc1NC(=O)Nc1cccc(C)c1)oc1ccccc12	Fam108B counter 22.5, PME-1 inh 35.8 | Fam108b confirm inactive
N#Cc1ccc(-c2c(-c3ccccc3)ncc3cc(F)ccc23)cc1	none (no result: Fam108B counter)
CC1=NN(c2ccccc2)C(=O)/C1=C/c1c(O)n(-c2ccc(F)cc2)[nH]c1=O	Fam108B counter 46.5, PME-1 inh 50.9 | Fam108b confirm 50.8 | Fam108b inh inactive
CCOc1ccc(-n2c(SCc3ccc(C#N)cc3)nnc2-c2cccnc2)cc1	none
CCOC(=O)/C(=N\Nc1ccc(Cl)cc1)c1csc(Nc2ccccc2)n1	Fam108B counter 21, PME-1 inh 29 | Fam108b confirm 27
COc1cccc(OC)c1CN1CCCC(C(=O)c2ccccc2SC)C1 (configuration not stated)	none
O=[N+]([O-])c1ccc(-c2nc(-c3cccs3)c(-c3cccs3)[nH]2)cc1	Fam108B counter 24, PME-1 inh 42 | Fam108b confirm 20
Cc1cccc(NC(=O)/C(C#N)=C/c2ccc(Cl)cc2)n1	Fam108B counter 19.2 | Fam108b confirm inactive
Fc1ccc(-c2nc(-c3cccs3)[nH]c2-c2ccc(F)cc2)cc1	Fam108B counter 19 | Fam108b confirm inactive
CN(C)c1ccc(NC(=O)CSc2nc(N)c(C(=O)Nc3ccc(N(C)C)cc3)s2)cc1	Fam108B counter 19.3 | Fam108b confirm inactive
CC(C)CC(=O)NC(=S)Nc1cc(C(F)(F)F)ccc1N1CCOCC1	none
CCOC(=O)c1sc(NC(=O)Nc2ccc(Cl)cc2)cc1C	Fam108B counter 44.1 | Fam108b confirm 83.2 | Fam108b inh 95.0
Cc1ccccc1N=Cc1cccc(O)c1O	none
COc1ccc(N/C=C2\CCc3ccccc3C2=O)cc1	none
CCOC(=O)/C=C/COc1ccccc1[N+](=O)[O-]	none
Cc1cc(C(=O)Nc2ccc(N3CCOCC3)c3nonc23)ccc1[N+](=O)[O-]	none
CC1(C)CC(NC(=S)NCc2ccc3c(c2)OCO3)CC(C)(C)N1	none
CC(=O)Nc1ccc(/C(C)=N/Nc2nc(Nc3cccc4ccccc34)nc(N3CCOCC3)n2)cc1	none
O=C(c1ccc(Cn2c(=O)[nH]c3ccccc3c2=O)cc1)N1CCN(c2ccccn2)CC1	none
O=C(O)C1Nc2ccc(OC(F)(F)F)cc2C2C=CCC12 (configuration not stated)	Fam108B counter 22.5 | Fam108b confirm inactive
N=c1oc2cc(O)ccc2cc1C(=O)Nc1ccc(Br)cc1	Fam108B counter 33 | Fam108b confirm 164 | Fam108b inh 40
CCCn1nc([N+](=O)[O-])c(C(C#N)c2nc3ccccc3s2)c(Cl)c1=O (configuration not stated)	Fam108B counter 31, PME-1 inh 36 | Fam108b confirm 31 | Fam108b inh inactive
COc1cccc2c1NC(C(=O)O)C1CC=CC21 (configuration not stated)	Fam108B counter 53.4 | Fam108b confirm inactive
COc1cccc(C(=O)/C=C/Nc2ccc(S(=O)(=O)Nc3cccc(C(C)=O)c3)cc2)c1	Fam108B counter 22 | Fam108b confirm inactive
Cc1cccc(NC(=O)/C(C#N)=C/c2cccc([N+](=O)[O-])c2)n1	Fam108B counter 24.9 | Fam108b confirm 21.4
CSc1ccc(C2Nc3cccc4cccc(c34)N2)cc1	Fam108B counter 19, PME-1 inh 48 | Fam108b confirm inactive
CCOC(=O)N1CC=C2C(C#N)=C(N)C(C#N)(C#N)[C@H](c3ccsc3)[C@H]2C1	none
CC(C(=O)Nc1ccccc1Oc1ccccc1)c1ccccc1 (configuration not stated)	none
CCC(=O)Oc1ccc(C/C(=N\O)c2ccc(O)cc2O)o1	Fam108B counter 25.9, PME-1 inh 36.0 | Fam108b confirm inactive
Cc1ccc(C2C=C(c3ccccc3OC(F)F)Nc3ncnn32)cc1 (configuration not stated)	none
O=C(c1ccc(OCCN2CCCCC2)cc1)c1c(-c2ccc(O)cc2)sc2cc(O)ccc12	Fam108B counter 20.7 | Fam108b confirm 24.0!
CCOC(=O)c1sc(NC(=O)C(C)Sc2nnc(N)s2)nc1C (configuration not stated)	none
